Experimental findings from the OligoGym collection are described below.
Further: reference of the scale not given here.

One assay deals with ICAM4. The assay is described as follows: pooled miR-30 sensor sort-seq; sequence = guide strand. The conditions noted are these: shRNA.
Sequence TTCATAGCTAGGCACTTGCATA gave a sensor-assay potency score (higher = more potent) of -1.17. TTTTTCTCGCTCAGCCGGCATA: the sensor-assay potency score (higher = more potent) was -1.31. TAGCTAGGCACTTGCATAGGTA had a sensor-assay potency score (higher = more potent) of -0.927. Still for that read-out and setting: under TTTGTAGGCGGTGATCCTGGAG stands -0.0996; under TATTCCTCTTTTTCTCGCTCAG, -0.694.

The target in another assay is ICOS. The assay is described as above. The conditions noted are these: shRNA.
The sequence TAAACATCTCATAATTGGCAGA registered a sensor-assay potency score (higher = more potent) of -0.689.

TAGTATGATAGTGAAATGCGGA registered a sensor-assay potency score (higher = more potent) of -0.711. As to TAAAATTTGTACACCTCCGTTG, the sensor-assay potency score (higher = more potent) is -0.108. In the case of TTGTGAATTATTATTCATCTTG, the sensor-assay potency score (higher = more potent) was -0.481. Still for that read-out and setting: under TACTGTACTGTACACATCCAGC stands -0.859.

The sequence TTTTGTCTTAGTGAGATCGCAG yielded a sensor-assay potency score (higher = more potent) of -0.217. On to TTGTGATTCATAAATATGCAAA, for which the sensor-assay potency score (higher = more potent) is -1.24. Same read-out and setting: under TAAACTACAACATAATCCCAGT stands -0.438.

Sequence TTGTGAAATATAAACATCTCAT gave a sensor-assay potency score (higher = more potent) of -0.925.

TTTAAGAATCTTTCTAGCCAAA registered a sensor-assay potency score (higher = more potent) of -1.13.

In turn, TTTGTCTTAGTGAGATCGCAGA displayed a sensor-assay potency score (higher = more potent) of -0.78.

Take TTGACTGATACAGTCATTCTTC: the sensor-assay potency score (higher = more potent) turned out to be 0.168.

In a further assay the target is IDI2. The description is as above. The settings on record: shRNA.
In the case of TAAACGTCGAGTCACTTGGCTG, the sensor-assay potency score (higher = more potent) is -1.26. Still for that read-out and setting: as for TTATTTGTAAGCATATTACTGA, the figure is 0.0641; as for ATTCTCATCCACAACAATCAGC, -0.745; as for TAACCTTATCATTCTCATCCAC, -0.207. TTTCTCAATGTTTTCGTTCAGA showed a sensor-assay potency score (higher = more potent) of -0.492. For the sequence TTGTCATGAACACAATGTCCTC, the sensor-assay potency score (higher = more potent) was -1.35. Sequence TTGTGAAGCTCCACAAACGGGG yielded a sensor-assay potency score (higher = more potent) of -0.921.

TAGGATGCAAGATTGAATGTGT registered a sensor-assay potency score (higher = more potent) of 0.9. On the same count and under the same terms, under TTTCGTTTCACTGGGATCCGGG stands -0.0224. For the sequence TTTCGTGTCCGACCTCTGCTGT, the sensor-assay potency score (higher = more potent) was -0.749.

TAGTGATTTATACATGATGGGC gave a sensor-assay potency score (higher = more potent) of -1.3. TTTTCTTCCAGTTCTGCTGGGT had a sensor-assay potency score (higher = more potent) of 0.298.

Another assay has as its target IER5. Described as above. The conditions noted are these: shRNA.
TTCTTATGCAGCTTGATGCCGC registered a sensor-assay potency score (higher = more potent) of -0.805. Same read-out and setting: as for ATAAGGTCTTTCCACTTCGGGC, the figure is -1.59; as for TTCATGTCTCTCAGCACCGGCT, -0.831. Still for that read-out and setting: as for TATCGCAGCAGATCTGCCCGGG, the figure is -0.199; as for TTGTAGATCTTGCCCAGAGAGA, -1.34.

The sequence TACAAAAATCAATACAACGAAG registered a sensor-assay potency score (higher = more potent) of -1.23. Same read-out and setting: as for TTTCCTAGAGTAATCACAGGAT, the figure is 0.282. Same read-out and setting: under TAAAAATATATCTTTTCTCTAT stands -0.862; under TTCCAAGCTTGAACTCTTCTGT, 0.444. For the sequence TTATGCAGCTTGATGCCGCCGC, the sensor-assay potency score (higher = more potent) was -0.467. On the same count and under the same terms, under TTATCGCAGCAGATCTGCCCGG stands -0.618.
